In this assay the test system is VDR:RXRa (NR concentration 270 nM, RXRa partner concentration 90 nM). Kind of assay: PBM binding z-score (relative to random genomic background probes); higher = stronger binding; sequences stand for … in GC…GCGATTGACAGCGTAGAATGAAGG
The protocol:
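Protein-binding microarray (Agilent 4x180K custom design, double-stranded 60-nt probes: 5' GC cap, 34-nt variable region, 24-nt constant primer region; full probe sequence given). Purified or IVT nuclear receptor:RXRα heterodimers (3:1 NR:RXRα, mostly 270:90 nM) or homodimers were incubated for 1 h in PBS with 2% milk and no ligand, then detected with Alexa488 antibodies. Fluorescence from o1-orientation probes (~5 replicates averaged) was converted to z-scores against 500 random hg19 background probes. Variable regions are seed direct-repeat (DR0–DR5) sites, all their single-nucleotide variants and half-site ablations.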
With CTCGAAAGGTCGTGCTCATGTGAGTATACCAAAC, the PBM binding z-score was determined as 3.36.

Consider CAAACTAGGTCAAGATCAAAGTCGGTTTGTGCCA, for which the PBM binding z-score turned out to be 1.52.

For CGTCCAAGGTCAGCAGGTCAGTGATAGCGACGTG, the PBM binding z-score is 3.91.

Turning to GCAGACAGGTGAAACGCAGGTAACTGAGGGTGGC, the PBM binding z-score is -0.361.

For TATACAGGGTTAAAGGCCAGAGTACGAATGTCGA, the PBM binding z-score worked out at 2.09.

Take CAAACTAGGTCACCGGACGGTCAAAGTCCGCATG: the PBM binding z-score came out at 3.59.

As to CTCGAAAGGTCGTGCTAAGGTGAGTATACCAAAC, the PBM binding z-score is 3.87.

Turning to CCTAGCAGGCCAGCGTCACTCAAGCATTTCGCTT, the PBM binding z-score is -0.645.

The sequence TCGAGTAGGTTAGCGGCATTCAGAATGGCGTCGA returned a PBM binding z-score of -0.635.

Consider TCTTGTAGATCCAAGGTTAAGAAAGCCGAAGCCT, for which the PBM binding z-score was determined as 0.448.

For the sequence ATAGAAAGGTCGTGAGGTGAGTATACAGAAAGGC, the PBM binding z-score turned out to be 3.63.

The sequence CGTCCAATGTCAATGCTAGGTCAGTGAAAGCATT yielded a PBM binding z-score of 0.803.

Turning to TCGAGTAGGTTAGTCGGGGTATTCAGCCAACATA, the PBM binding z-score was 0.453.

For the sequence CCGACTGGGGCAAAGATTACCATACTCAGTACGA, the PBM binding z-score was -0.618.

CCTCGGAGGATAGAAGGTCAGAGCTGTCCGCTTT: the PBM binding z-score was 0.755.

Sequence GTACCAAGGTGAATATGTCGTTGATGAGTAGGCG yielded a PBM binding z-score of -0.0532.

In the case of ACAGACTGGTGAGTGAAGGTAACTCAGCTGGACG, the PBM binding z-score is -0.365.

The sequence TCAGAAAGGTGAAGGTAACTCAGGTACGCAGTCG showed a PBM binding z-score of 1.35.

Turning to TCTTGTAGATCAGCAGGTTAAGAATGCTGGCCAA, the PBM binding z-score amounted to 0.397.

The sequence ACTATTAGTTCACTTAGGGCAACCGATACGACGC showed a PBM binding z-score of 2.52.

Sequence ACTAGCAGGGCAAGGGTCACTCAAGATTAGTCCG displayed a PBM binding z-score of 2.95.

Regarding ATTTCTAGGTAAAGATAGTTCAGTGAATGCAAAT, the PBM binding z-score came out at 1.18.

The sequence TATCCTAGGTCATGCGGGCCAGTATAGTGTCGGC showed a PBM binding z-score of 3.5.

Consider TCAGACAGGTGAGGGTAACTCAGGTACGCAGTCG, for which the PBM binding z-score turned out to be 0.677.

Regarding TGTCAAAGTTCAATGGTAACGTAAGTATCCACAC, the PBM binding z-score stood at 3.81.

For the sequence ACTATTAGTTGAGACGAGGGCAACCAATAGGTTG, the PBM binding z-score is 0.987.

In turn, AGTATTAGTTGACTTAGGGCAACCGATACGACGC showed a PBM binding z-score of 0.573.

For GCATATAGGTAATACAAGGTGAATGTCCGATTGT, the PBM binding z-score came to 0.106.

GCTATTAGTTGAAAGGACAACCGAATGATTCTCG: the PBM binding z-score was -0.113.

Turning to CTTACTGGGCCAAGGTCATTGATCAGTCAAAGCA, the PBM binding z-score is 3.44.

Turning to GGAACGAGGGCATTCGAGTTGATAGTATGGCGAT, the PBM binding z-score came to 4.13.

In turn, ATACCAAGGTGATCGTGAGGTCGCTGATACTAAC displayed a PBM binding z-score of 2.39.

Consider CAAACTAGGTCACGGAGGTCAAAGTCCGTGCGTA, for which the PBM binding z-score is 7.92.

For the sequence GATACAGGGTCAGCTAGACGCCAGAGTATGGAAA, the PBM binding z-score is 2.29.

Consider CGAACGAGTGCATGAGTTGATAGCAAATGCCGAT, for which the PBM binding z-score amounted to 1.58.

In the case of ATCGAAAGGTCGAGGTAAGTATAGAGAAAGGGAA, the PBM binding z-score amounted to 2.36.

In the case of CATACAGGGTCAGCTAGGTCAGAGTAGGGACGGC, the PBM binding z-score is 5.76.

The sequence AATACAGGGTCATCGAAGGCCAGAGTACGCACAG showed a PBM binding z-score of 5.49.

Sequence TGCCAAAGTTCAAAGGTAACGTAAGTATCCACAC yielded a PBM binding z-score of 4.97.

TCGAGTAGGTTAGGGGCATTCATAATGGCGTCGA displayed a PBM binding z-score of 0.655.

Values taken from the supplement of paper PMC6555819.
